# Test results published in PubChem BioAssay AID1508602 (The Scripps Research Institute Molecular Screening Center, 2020).
# Among all 650,000 compounds or so, about 6,800 (1%) were called active. Only a selection was taken, and actives are over-represented in it overall. Values without a mark were called inactive. Rule as the data show it: active = activation above about 4.9%; inactive = the rest.
# Molecular target: G-protein coupled receptor 151 (Homo sapiens) (UniProt Q8TDV0)
# Experiment: activators of human GPR151, primary screen, cell-based, PathHunter beta-arrestin, luminescence (AID 1508602);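 also: 0% = median of compound wells and 100% = cells with positive control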
# Conditions: PathHunter beta-arrestin GPR151 cells, at 11.2 µM, active compounds read high
# Chain of G-protein coupled receptor 151 (Homo sapiens) (Q8TDV0 whole entry, looked up): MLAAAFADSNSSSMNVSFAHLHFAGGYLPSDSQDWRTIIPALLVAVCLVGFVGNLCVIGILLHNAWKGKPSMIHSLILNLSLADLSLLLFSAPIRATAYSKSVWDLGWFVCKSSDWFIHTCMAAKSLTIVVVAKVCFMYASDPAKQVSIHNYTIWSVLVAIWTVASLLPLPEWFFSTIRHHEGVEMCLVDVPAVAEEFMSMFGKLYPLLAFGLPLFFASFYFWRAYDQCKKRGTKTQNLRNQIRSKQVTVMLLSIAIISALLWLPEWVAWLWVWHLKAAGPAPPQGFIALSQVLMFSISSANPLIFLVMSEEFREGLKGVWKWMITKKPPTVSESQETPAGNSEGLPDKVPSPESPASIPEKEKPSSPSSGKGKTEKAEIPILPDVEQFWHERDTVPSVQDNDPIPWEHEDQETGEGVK
row,SMILES,activation
1,O=C(Cc1cccs1)N1CCN(Cc2nnnn2-c2ccc(F)cc2)CC1,1.07%
2,O=C(NCC(c1cccnc1)N1CCN(c2ccccc2)CC1)Oc1ccccc1 (stereo not given),0.68%
3,CCOC(=O)C1=C(C)OC(N)=C(C(=O)OC)C12C(=O)Nc1ccc(Br)cc12 (stereo not given),-0.299%
4,COc1ccccc1N1CCN(C(CNC(=O)Oc2ccccc2)c2cccnc2)CC1 (stereo not given),9.52% (active)
5,CC(C)c1ccc(NC(=O)c2cc3cccnc3n(Cc3ccc(F)cc3)c2=O)cc1,1.47%
6,CC[n+]1c(/C=C/C=C2\N(C)c3ccccc3C2(C)C)n(-c2ccccc2)c2ccc(Cl)cc21,5.9% (active)
7,CCOC(=O)C1=C(N)Oc2n[nH]c(C)c2C12C(=O)Nc1ccc(Br)cc12 (stereo not given),0.383%
8,O=c1cccc2n1CC1CC2CN(Cc2ccc(F)cc2)C1 (stereo not given),1.89%
9,COc1cc(/C=C2\C(=O)NC(=O)N(c3ccccc3)C2=O)ccc1O,8.77% (active)
10,C=CCOC(=O)C1=C(C)OC(N)=C(C(=O)OCC)C12C(=O)N(CC=C)c1ccccc12 (stereo not given),-0.446%
11,CCOC(=O)C1=C(N)OC2=C(C(=O)CCC2)C12C(=O)Nc1ccc(Br)cc12 (stereo not given),9.15% (active)
12,COc1cc(Br)cc(CN2CC3CC(C2)c2cccc(=O)n2C3)c1O (stereo not given),-0.476%
13,Cc1ccc(Cc2nc[nH]c2C)cc1,0.705%
14,Cc1cc(Cl)ccc1C(=O)C1CCCN(Cc2ncc[nH]2)C1 (stereo not given),-0.596%
15,C=CCN1C(=O)NC(=O)/C(=C/c2ccc(O)c(OC)c2)C1=O,-0.157%
16,COc1ccccc1N1C(=O)NC(=O)/C(=C\c2ccc(Cl)cc2Cl)C1=O,0.657%
17,COc1ccccc1N1CCN(Cc2cccc(O)c2)CC1,0.277%
18,COc1ccc(CCNCc2ccc(O)cc2)cc1,1.2%
19,O=C(O)C1C2CC3CC(C2)CC1(n1ncc(NC2CCCC2)c(Cl)c1=O)C3 (stereo not given),1.35%
20,COc1cc(NC(=O)CCc2nc(C3=CCN(C)CC3)no2)cc(OC)c1OC,-0.399%
